Source: PubChem
PrPC surface inh: reduces human prion protein on the cell surface; inhibition, % at 13.8 µM; cell surface PrPC, TR-FRET read-out; P04156; AID 720596; hit rate 0.43% among 370,000; in the data active means inhibition above about 24%
GDH-TPI counter-1: GDH-TPI coupled enzyme inhibition counter-screen. GDH-TPI coupled enzyme counterscreen, NADH absorbance. inhibition, % at 4.8 µM. hit rate 1.2% among 360,000. AID 588335; in the data active means inhibition above about 30%
PrP UTR inh: inhibition of PrP 5' UTR reporter expression | cell-based PrP 5' UTR mRNA reporter, plate reader | inhibition, % (no concentration beside the values) | hit rate 0.35% among 340,000 | AID 488862; in the data active means inhibition above about 52%
Y pestis TopoI: inhibitors of Yersinia pestis topoisomerase I; activity, % at 10 µM; hit rate 0.064% among 360,000; Y. pestis Topo-I cleavage product accumulation, plate reader; in the data active means activity above about 50%, passing the limit was not always enough
Mtb FBA inh: inhibitors of M. tuberculosis fructose-bisphosphate aldolase; P9WQA3; purified M. tuberculosis FBA, fluorescence read-out; inhibition, % at 1 µM; hit rate 2.3% among 360,000
Target sequence (P9WQA3 whole entry, looked up): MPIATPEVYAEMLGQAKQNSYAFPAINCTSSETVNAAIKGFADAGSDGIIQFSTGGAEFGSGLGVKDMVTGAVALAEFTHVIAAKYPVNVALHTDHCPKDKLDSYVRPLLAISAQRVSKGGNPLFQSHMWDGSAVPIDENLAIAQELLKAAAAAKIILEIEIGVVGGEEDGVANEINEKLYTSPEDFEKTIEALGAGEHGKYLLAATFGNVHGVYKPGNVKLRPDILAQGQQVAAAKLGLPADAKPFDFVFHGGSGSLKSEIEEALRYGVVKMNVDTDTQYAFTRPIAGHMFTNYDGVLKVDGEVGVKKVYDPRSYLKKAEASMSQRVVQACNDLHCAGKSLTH
Mtb hypoxia inh: reduces hypoxia-regulated biosensor signal in M. tuberculosis; fluorescence inhibition, % (concentration not given with the values); AID 1159583; hit rate 0.1% among 300,000; M. tuberculosis hypoxia-regulated fluorescent reporter, fluorescence; in the data active means fluorescence inhibition mostly above about 23%, no sharp cut-off; inactive means mostly below about 17%
Mtb FBA confirm: Mtb FBA inhibition, confirmed; shares compounds with Mtb FBA inh; purified M. tuberculosis FBA, fluorescence read-out; inhibition, % at 1 µM; hit rate 78% among 5,600
GDH-TPI counter-2: counter-screen for M. tuberculosis FBA inhibitors: GDH-TPI coupled enzyme inhibition | shares compounds with Mtb FBA inh | GDH-TPI coupled enzyme counterscreen, fluorescence | inhibition, % at 1 µM | hit rate 81% among 5,600 | AID 652141; in the data active means inhibition above about 10%
Each line names hits and unclear results; the compound was inactive in the other large screens (follow-up assays come after a bar, where shown). A selection: hits, their analogues and other compounds. The true share with any hit is near 3.8%. Unless noted, no stated cut-off is given here; in the data, active means inhibition above about 27%; inactive means the rest.

CCCCOc1ccc(C=CC(=O)OCC(=O)c2c(N)n(C)c(=O)n(C)c2=O)cc1OCC	none (no result: PrPC surface inh, GDH-TPI counter-1, PrP UTR inh, Y pestis TopoI, Mtb FBA inh)
COC(=O)C(NC(=O)CCc1c(C)nc2c(c(C)nn2-c2ccccc2)c1C)C(C)C (stereo unspecified)	Mtb FBA inh 43.3 | Mtb FBA confirm 57.5 | GDH-TPI counter-2 47.9
NS(=O)(=O)c1ccc(CNC(=O)c2cc(-c3cccs3)nc3ccccc23)cc1	Mtb FBA inh 79.9 | Mtb FBA confirm inactive | GDH-TPI counter-2 inactive
Cc1ccccc1-c1nc(NC(C)C)nc2ccsc12	Mtb FBA inh 64.3 (no result: PrP UTR inh, Mtb hypoxia inh) | Mtb FBA confirm active | GDH-TPI counter-2 active
CCOC(=O)C1C2COc3ccccc3C2N2C(=O)c3cc(C)ccc3NC(=O)[C@@]12C (stereo partly specified)	none (no result: PrPC surface inh, GDH-TPI counter-1, PrP UTR inh, Y pestis TopoI, Mtb FBA inh)
CCOC1OC(C(=O)Nc2ccccc2)=CC(c2ccc3c(c2)OCO3)C1CCCO (stereo unspecified)	none (no result: PrPC surface inh, GDH-TPI counter-1, PrP UTR inh, Y pestis TopoI, Mtb FBA inh)
CCCCN(C)C(=O)Cn1nc(-c2ccc(Cl)cc2)ccc1=O	Mtb FBA inh 77.3 | Mtb FBA confirm 45.7 | GDH-TPI counter-2 41.0
CN1c2cccc3cccc(c23)N(C)C1(C)C	Mtb FBA inh 71.7 | Mtb FBA confirm inactive | GDH-TPI counter-2 inactive
O=C(O)C(=NNC(=O)c1ccc(Cl)cc1)c1ccccc1	none (no result: PrPC surface inh, GDH-TPI counter-1, PrP UTR inh, Y pestis TopoI, Mtb FBA inh)
CN(CC(Cc1ccccc1)N(CC(c1ccccc1)N(CCc1ccccc1)N=O)N=O)N=O (stereo unspecified)	none (no result: PrPC surface inh, GDH-TPI counter-1, PrP UTR inh, Y pestis TopoI, Mtb FBA inh)
O=c1oc2c(O)cccc2cc1-c1nc2ccccc2[nH]1	Mtb FBA inh 55.2 | Mtb FBA confirm 141.9 | GDH-TPI counter-2 103.2
CC(=O)OC1CCC2(C)C(COc3ccc4ccc(=O)oc4c3)C(C)(O)CCC2C1(C)C (stereo unspecified)	Mtb FBA inh 79 | Mtb FBA confirm 42 | GDH-TPI counter-2 38
CC(=O)Nc1cccc(C(=O)NN=Cc2ccc(F)cc2)c1	none (no result: PrPC surface inh, GDH-TPI counter-1, PrP UTR inh, Y pestis TopoI, Mtb FBA inh)
CNC(=S)Nc1ccc(-c2nc3ccc(C)cc3s2)cc1	Mtb FBA inh 93, Mtb hypoxia inh 37 | Mtb FBA confirm 45 | GDH-TPI counter-2 32
Cc1cc(Oc2nc3ccccn3c(=O)c2/C=C(\C#N)C(=O)NC2CCS(=O)(=O)C2)ccc1Cl (stereo unspecified)	Mtb FBA inh 45 | Mtb FBA confirm 139 | GDH-TPI counter-2 113
Cc1nc2c(c(C)nn2-c2ccccc2)c(C)c1CCC(=O)NCCCOC(C)C	Mtb FBA inh 40.6 | Mtb FBA confirm 40.2 | GDH-TPI counter-2 36.1
CC(=O)c1sc(Nc2nc3ccc(F)cc3s2)nc1C	Mtb FBA inh 27.2 | Mtb FBA confirm active | GDH-TPI counter-2 161.4
COc1ccc(C=NNC(=O)c2cccc([N+](=O)[O-])c2)cc1OC	none (no result: PrPC surface inh, GDH-TPI counter-1, PrP UTR inh, Y pestis TopoI, Mtb FBA inh)
COc1cc2[nH]c3c(=O)n(N)c(=O)[nH]c3c2cc1OC	Mtb FBA inh 34 | Mtb FBA confirm inactive | GDH-TPI counter-2 inactive
CCCCc1cc(=O)oc2cc(C)cc(OCC(=O)NCCN3CCOCC3)c12	Mtb FBA inh 51 | Mtb FBA confirm active | GDH-TPI counter-2 170
Cc1ccc2nc(-c3ccc(NC(=O)COC(=O)c4ccc([N+](=O)[O-])o4)cc3)sc2c1	none
Oc1ccc(C2=NN(c3ccccc3)C(c3ccc(F)cc3)C2)cc1 (stereo unspecified)	Mtb FBA inh 101 | Mtb FBA confirm 165 | GDH-TPI counter-2 148
Clc1ccccc1C1=CC(c2ccco2)n2ncnc2N1 (stereo unspecified)	Mtb FBA inh 35 | Mtb FBA confirm 156 | GDH-TPI counter-2 126
CC(=O)c1cn(CC(=O)Nc2ccccc2F)c2ccccc12	none (no result: Mtb hypoxia inh)
CCN(CC)C(=O)c1cc2c(=O)n3cccc(C)c3nc2n1C	Mtb FBA inh 57 | Mtb FBA confirm 122 | GDH-TPI counter-2 107
CCN(CC)CCN(Cc1cc2cc3c(cc2[nH]c1=O)OCO3)C(=S)NCCOC	Mtb FBA inh 34 | Mtb FBA confirm 32 | GDH-TPI counter-2 32
C=CCC1C=CC(ON=CC(NS(=O)(=O)c2ccc(C)cc2)C(C)C=CCC(=O)OC)C(CO)O1 (stereo unspecified)	none (no result: PrPC surface inh, GDH-TPI counter-1, PrP UTR inh, Y pestis TopoI, Mtb FBA inh)
Cc1ccc(-n2[nH]c(C)c(C=NNC(=O)c3ccc(O)cc3O)c2=O)cc1	none (no result: PrPC surface inh, GDH-TPI counter-1, PrP UTR inh, Y pestis TopoI, Mtb FBA inh)
Nc1nonc1-n1nnc(C(=O)NN=Cc2ccccc2F)c1-c1cccs1	none (no result: PrPC surface inh, GDH-TPI counter-1, PrP UTR inh, Y pestis TopoI, Mtb FBA inh)
COc1ccc(-c2cn3cccnc3n2)cc1NC(=O)c1cccs1	none
CN1CCN(C(=O)C2=CC(C(C)(C)C)CC(OCc3ccc(CO)cc3)O2)CC1 (stereo unspecified)	none (no result: PrPC surface inh, GDH-TPI counter-1, PrP UTR inh, Y pestis TopoI, Mtb FBA inh)
COC1C=C2CCN(C)C2C2c3cc4c(cc3C(=O)OC12)OCO4 (stereo unspecified)	none (no result: PrPC surface inh, GDH-TPI counter-1, PrP UTR inh, Y pestis TopoI, Mtb FBA inh)
